Assay [1] has as its target Estrogen receptor (Homo sapiens) (UniProt P03372). The experiment in a line: CCTE_Deisenroth_AIME_384WELL_LUC_Active: CCTE's 384-well Estrogen Receptor Transactivation Assay with AIME metabolic competence (ERTA luciferase; metabolism positive), Deisenroth Lab (AID 2284030). Summed up: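 Readout: bioluminescent luciferase induction in VM7Luc4E2 cells 24 hour after receiving medium from a 2 h rat hepatic S9 (induced, alginate microsphere) metabolism step. Concentrations 0.002 - 200 uM; activity scaled to 17beta-estradiol positive control.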

Assay [2] is described as follows: CCTE_Deisenroth_AIME_384WELL_CTox_Active: Cytotoxicity Assessment (CTOX) in CCTE's 384-well Estrogen Receptor Transactivation Assay with AIME metabolic competence (metabolism positive), Deisenroth Lab (AID 2284037).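 Note: chemicals first conditioned 2 h by alginate-bound induced rat liver S9 before cells; activity means signal loss indicating cell death.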 The essentials: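 Chemicals pre-incubated 2 hours with alginate-immobilised phenobarbital/beta-naphthoflavone-induced male Sprague Dawley rat liver S9, then conditioned medium applied 24 hour to VM7Luc4E2 cells. Viability by fluorogenic protease substrate; 10-point series 0.002 - 200 uM.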

The target of assay [3] is Estrogen receptor (Homo sapiens) (UniProt P03372). The experiment in a line: CCTE_Deisenroth_AIME_384WELL_LUC_Inactive: CCTE's 384-well Estrogen Receptor Transactivation Assay without AIME metabolic competence (ERTA luciferase; metabolism negative), Deisenroth Lab (AID 2284038).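 Note: hits raise estrogen receptor luciferase signal so potencies reflect agonists.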 Summed up: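 Metabolism-negative mode: AIME lids stamped in alginate-water, no hepatic S9. 2 h chemical incubation → medium onto VM7Luc4E2 ERTA, 24 h. Readout luciferase luminescence; gain-of-signal fit vs 17beta-estradiol. Conc. 0.002 - 200 uM.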
Estrogen receptor (Homo sapiens), sequence (P03372 whole entry, looked up): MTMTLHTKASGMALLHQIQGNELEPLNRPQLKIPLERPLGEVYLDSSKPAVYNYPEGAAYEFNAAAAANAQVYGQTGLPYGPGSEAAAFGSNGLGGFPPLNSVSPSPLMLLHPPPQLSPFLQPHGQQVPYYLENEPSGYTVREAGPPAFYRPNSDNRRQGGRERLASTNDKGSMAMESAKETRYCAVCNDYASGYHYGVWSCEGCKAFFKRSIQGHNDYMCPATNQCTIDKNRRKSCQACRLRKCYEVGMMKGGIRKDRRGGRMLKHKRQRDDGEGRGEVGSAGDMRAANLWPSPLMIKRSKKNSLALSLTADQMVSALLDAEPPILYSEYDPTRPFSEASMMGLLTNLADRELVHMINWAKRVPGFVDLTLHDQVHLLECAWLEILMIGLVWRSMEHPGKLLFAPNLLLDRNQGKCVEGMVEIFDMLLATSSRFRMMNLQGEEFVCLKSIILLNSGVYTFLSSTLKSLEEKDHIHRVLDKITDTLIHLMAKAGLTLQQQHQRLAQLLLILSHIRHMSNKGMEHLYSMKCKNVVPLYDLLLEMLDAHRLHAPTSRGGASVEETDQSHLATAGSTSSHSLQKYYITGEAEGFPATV

A short description of assay [4]: CCTE_Deisenroth_AIME_384WELL_CTox_Inactive: Cytotoxicity Assessment (CTOX) in CCTE's 384-well Estrogen Receptor Transactivation Assay without AIME metabolic competence (metabolism negative), Deisenroth Lab (AID 2284039).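 Note: cell viability via live-cell protease substrate cleaved to fluorescent probe; cells exposed 24 h to medium preincubated 2 h with alginate-water beads without S9; loss of fluorescence signal means loss of viability.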 Summed up:
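VM7Luc4E2 cells, metabolism-negative arm: test chemicals (0.002–200 uM, 10 points) pre-incubated 2 h with alginate-water microspheres, then medium transferred to cells for 24 h. Viability read as protease-substrate cleavage to fluorescent probe; loss-of-signal, bidirectional fitting.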

In assay [5] the target is Estrogen receptor (Homo sapiens) (UniProt P03372). The experiment in a line: CCTE_Deisenroth_AIME_384WELL_LUC_Shift: CCTE's 384-well Estrogen Receptor Transactivation Assay with AIME metabolic competence data shift (ERTA luciferase; difference in metabolism positive and negative), Deisenroth Lab (AID 2284041; active = hit-call score of the fitted dose curve at least 0.9, where 1 is the maximum; inactive = score below 0.9;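 note: shift is response with S9 minus without S9 so positive means metabolism raised ER signal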). Summed up: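 Chemicals (0.002–200 uM, 10 points) pre-incubated 2 h with alginate-encapsulated induced male Sprague Dawley rat liver S9 or S9-free, then medium applied 24 h to VM7Luc4E2 cells; luciferase. Endpoint is per-concentration difference, S9-positive minus negative.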

A short description of assay [6]: CCTE_Shafer_MEA_dev_firing_rate_mean: CCTE's Neural Network Formation Assay for Mean Firing Rate, Shafer Lab (AID 2284031; active = hit-call score of the fitted dose curve at least 0.9, where 1 is the maximum; inactive = score below 0.9). The essentials:
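Extracellular spike frequency, AUC over DIV 5–12 recordings, in rat cortical neuron MEA cultures dosed from plating; loss direction vs DMSO.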

Assay [7] is described as follows: CCTE_Shafer_MEA_dev_per_burst_spike_percent: CCTE's Neural Network Formation Assay for Percent of Spikes in a Burst, Shafer Lab (AID 2284032; active = hit-call score of the fitted dose curve at least 0.9, where 1 is the maximum; inactive = score below 0.9). The essentials:
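Value is trapezoidal AUC over recordings on days 5, 7, 9 and 12 of the well-mean fraction of spikes falling in single-electrode bursts; rat cortical cultures exposed continuously from plating, treatment renewed DIV 5 and 9, fitted downward against DMSO.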

The nature of assay [8]: CCTE_Shafer_MEA_dev_active_electrodes_number: CCTE's Neural Network Formation Assay for Number of Active Electrodes, Shafer Lab (AID 2284040). Summed up:
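Developing rat cortical networks on MEAs, exposed DIV 0–12. Value is the AUC of active-electrode counts (≥5 spikes/min) from days 5, 7, 9, 12, relative to DMSO.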

Assay [9] can be described thus: CCTE_Shafer_MEA_dev_burst_rate: CCTE's Neural Network Formation Assay for Burst Rate, Shafer Lab (AID 2284042; active = hit-call score of the fitted dose curve at least 0.9, where 1 is the maximum; inactive = score below 0.9). Summed up: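 Primary rat cortical neurons on PEI-coated 48-well MEA plates (laminin added with cells at plating) (16 electrodes/well), exposed from plating to day 12, dosing renewed at DIV 5 and 9. Burst rate averaged over active electrodes, recorded DIV 5, 7, 9, 12, summarized as AUC; loss versus DMSO.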

A short description of assay [10]: CCTE_Shafer_MEA_dev_bursting_electrodes_number: CCTE's Neural Network Formation Assay for Number of Bursting Electrodes, Shafer Lab (AID 2284043). The essentials: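 Rat cortical primary neurons, 48-well MEA, 16 electrodes/well; dosing DIV 0–12, re-dosed with full media change DIV 5, 9. Recordings DIV 5/7/9/12, AxIS adaptive spike detector; bursting electrode = ≥1 burst/2 min. AUC across days; loss of signal vs DMSO.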

A short description of assay [11]: CCTE_Shafer_MEA_dev_per_burst_interspike_interval: CCTE's Neural Network Formation Assay for Burst Interspike Interval, Shafer Lab (AID 2284044; active = hit-call score of the fitted dose curve at least 0.9, where 1 is the maximum; inactive = score below 0.9). The essentials: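 Readout is the average time between spikes inside single-electrode bursts, taken as a well mean across bursting electrodes. Cortical neurons from rat developed networks on MEA plates under continuous 12-day exposure; recordings on days 5, 7, 9 and 12 were integrated by trapezoidal AUC.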

The nature of assay [12]: CCTE_Shafer_MEA_dev_burst_duration_mean: CCTE's Neural Network Formation Assay for Mean Burst Duration, Shafer Lab (AID 2284045; active = hit-call score of the fitted dose curve at least 0.9, where 1 is the maximum; inactive = score below 0.9). Summed up:
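Rat cortical cultures, 1.5 x 10^5 cells/well with laminin drop; continuous dosing days 0–12, media plus treatment refreshed DIV 5, 9. AxIS adaptive spike detection; mean single-electrode burst duration, AUC over four recordings, negative direction vs DMSO.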

Assay [13] in a line: CCTE_Shafer_MEA_dev_interburst_interval_mean: CCTE's Neural Network Formation Assay for Mean Interburst Interval, Shafer Lab (AID 2284046; active = hit-call score of the fitted dose curve at least 0.9, where 1 is the maximum; inactive = score below 0.9;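 note: well-mean interburst interval of bursting electrodes as AUC over four recording days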). The essentials: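 Recordings on days 5, 7, 9 and 12 give well-mean interburst interval across actively bursting electrodes, summarized as area under the curve. Cultures: rat cortical neurons, continuous exposure from day 0, compound renewed at feeds; decrease analyzed versus DMSO.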

A short description of assay [14]: CCTE_Shafer_MEA_dev_inter_network_spike_interval_mean: CCTE's Neural Network Formation Assay for Mean Inter-network Spike Interval, Shafer Lab (AID 2284047; active = hit-call score of the fitted dose curve at least 0.9, where 1 is the maximum; inactive = score below 0.9). The essentials: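 Primary rat cortical neurons on 16-electrode MEA wells, exposed from plating day 0 through DIV 12, compound renewed at DIV 5 and 9 media changes. Mean interval between network-spike peaks recorded DIV 5, 7, 9, 12; collapsed as trapezoidal AUC, fitted downward versus DMSO.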

The nature of assay [15]: CCTE_Shafer_MEA_dev_network_spike_number: CCTE's Neural Network Formation Assay for Number of Network Spikes, Shafer Lab (AID 2284048; active = hit-call score of the fitted dose curve at least 0.9, where 1 is the maximum; inactive = score below 0.9). Summed up:
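Rat cortical primary cultures on 48-well MEA (16 electrodes/well); continuous exposure DIV 0–12, full medium and treatment exchange DIV 5, 9. Readout: network spike count, AxIS adaptive detection, recordings DIV 5/7/9/12 collapsed to AUC; loss-of-signal fit, DMSO baseline.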

Assay [16] is described as follows: CCTE_Shafer_MEA_acute_cross_correlation_HWHM: CCTE's Neural Acute Assay for Cross Correlation at Half Width at Half Maximum, Shafer Lab (AID 2284026; active = hit-call score of the fitted dose curve at least 0.9, where 1 is the maximum; inactive = score below 0.9;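 note: percent change per well from pre-dose baseline in spike cross-correlogram half width; hits are a decrease in cross-correlogram half width relative to DMSO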;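 for outcome: spontaneous network firing of rat primary cortical neurons on multiwell microelectrode arrays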). The essentials:
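Read-out: half width at half maximum of action-potential cross-correlogram, percent change versus pre-treatment baseline, fitted in loss direction against DMSO. Rat cortical cultures, DIV 13 or 15, dosed 0.03-40 uM, 40-min recordings at 37 C.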

Assay [17] is described as follows: CCTE_Shafer_MEA_acute_synchrony_index: CCTE's Neural Acute Assay for Synchrony, Shafer Lab (AID 2284027; active = hit-call score of the fitted dose curve at least 0.9, where 1 is the maximum; inactive = score below 0.9;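 note: network synchrony index of spontaneous spiking in primary rat cortical neurons on MEAs; fitted for loss of signal so actives lower synchrony relative to DMSO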). Summed up: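 Acute exposure of rat primary cortical neurons (DIV 13 or 15) at 0.03-40 uM. Synchrony index, 40 min before vs after, as % change relative to DMSO control.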
The target in assay [18] is Estrogen receptor (Homo sapiens) (UniProt P03372). As to the kind of experiment: CCTE_Deisenroth_AIME_96WELL_LUC_Inactive: CCTE's 96-well Estrogen Receptor Transactivation Assay without AIME metabolic competence (ERTA luciferase; metabolism negative), Deisenroth Lab (AID 2284025). The essentials:
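Metabolism-negative arm: chemicals (0.002–200 uM, 10 points) incubated 2 h with alginate-water microspheres, then medium moved onto VM7Luc4E2 cells for 24 h luciferase read-out. Positive direction vs 17beta-estradiol; n≥4 experiments.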

Assay [19] can be described thus: CCTE_Deisenroth_AIME_96WELL_CTox_Active: Cytotoxicity Assessment (CTOX) in CCTE's 96-well Estrogen Receptor Transactivation Assay with AIME metabolic competence (metabolism positive), Deisenroth Lab (AID 2284028). Summed up: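 Cytotoxicity in VM7Luc4E2 breast cells after 24 h exposure to medium from a 2 h metabolic pre-incubation with induced rat hepatic S9 in alginate microspheres; fluorescent live-cell protease readout, 10-point series 0.002–200 uM, n=4.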

Structures are written as SMILES. Results filed as inconclusive are left out. Active and inactive are the calls of the source. Rule for the calls, unless noted: active = hit-call score of the fitted dose curve at least 0.9, where 1 is the maximum; inconclusive = response in the unintended direction; inactive = score below 0.9.

In the case of `C=C(C)C1CC=C(C)CC1` (stereo not given), the molecule was classed as inactive in assay [1], in [2], in [3], in assay [4] and in assay [5].

On to `CCCCNS(=O)(=O)c1ccccc1`, for which the molecule was classed as inactive in assay [1], in [6], in [7], in [2], in [3] and in assay [8]. Further, the result in [5], in assay [9], in [10], in [11], in assay [12] and in assay [13] was inactive. Also, the outcome in assay [14] and in [15] was inactive.

Turning to `Nc1cccc(N)n1`, the result in assay [16] was inactive. Further, the AC50 in assay [17] was 0.003 µM (active).

As to `Oc1ccccc1Cc1ccccc1O`, the AC50 in assay [16] was 5.2 µM (active); in assay [17], 8.49 µM (active).

For `CCCCCC(=O)OCC`, the call in assay [1], in assay [2], in assay [3] and in [5] was inactive. Besides, the AC50 in assay [4] is 19.8 µM (active).

`CCCCCCCCCCCCCCCCCCOS(=O)(=O)O`: the molecule was called inactive in [1], in assay [2], in [3], in assay [4] and in [5].

As to `CC/C=C\CCOC(=O)c1ccccc1O`, the molecule was classed as inactive in [16] and in [17].

Take `CC1(C)CC(O)CC(C)(C)N1[O]`: the result in [16] and in assay [17] was inactive.

On to `N#Cc1ccc(C(c2ccc(C#N)cc2)n2cncn2)cc1`, for which the call in assay [1], in assay [2], in assay [3], in assay [4] and in assay [5] was inactive.

`O=C(O)CCC(=O)O`: the call in assay [1], in assay [2], in assay [3], in assay [4] and in [5] was inactive.

For `CCCC(C)C(=O)OCC` (stereo not given), the molecule was called inactive in assay [16] and in assay [17].

On to `O=C(Oc1ccccc1)c1ccccc1O`, for which the molecule was classed as inactive in assay [1], in assay [2] and in assay [4]. The half-maximal activity concentration (AC50) in assay [3] is 53.4 µM (active); in assay [5], 38.4 µM (active).

Regarding `CC(C)C(=O)OCCc1ccccc1`, the call in assay [16] and in assay [17] was inactive.

Turning to `COc1ccc(C(=O)c2ccccc2)c(O)c1`, the AC50 in [18] was 18.5 µM (active). Also, the molecule was classed as inactive in assay [19].

Regarding `CC(C)c1cc(C(C)C)cc(C(C)C)c1`, the molecule was classed as inactive in assay [1], in assay [2], in assay [3], in assay [4] and in assay [5].

With `C1CNCCN1`, the molecule was classed as inactive in assay [16] and in assay [17].

For the molecule `CCCCCCCCCC(C)=O`, the molecule was called inactive in assay [1], in assay [2], in assay [3], in assay [4] and in assay [5].

The AC50 is the midpoint of the concentration-response curve, whichever way the signal moves.

The record behind these values is PubChem BioAssay (EPA / NIEHS).
